Assay results as given in PubChem BioAssay AID951 (NMMLSC, 2007).
Hit rate of the full screen: of about 190,000 compounds, about 140 (0.074%) were called active. Cut-off read from the data, not from the text of the source: active = inhibition above about 40%. This excerpt belongs to a sample that is enriched for actives.

biological target: Bcl-2-like protein 10 (Homo sapiens) (UniProt Q9HD36); test: Bcl-B and Bim peptide interaction disruptors – biochemical, multiplexed, human Bcl-2 family, primary screen (AID 951); details: bead-based flow cytometry, Bim peptide-Bcl-B binding; at 10 µM; hits give high values;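 note: 0% = tracer peptide without compound and 100% = reference inhibitor peptide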
Sequence (Q9HD36 whole entry, looked up): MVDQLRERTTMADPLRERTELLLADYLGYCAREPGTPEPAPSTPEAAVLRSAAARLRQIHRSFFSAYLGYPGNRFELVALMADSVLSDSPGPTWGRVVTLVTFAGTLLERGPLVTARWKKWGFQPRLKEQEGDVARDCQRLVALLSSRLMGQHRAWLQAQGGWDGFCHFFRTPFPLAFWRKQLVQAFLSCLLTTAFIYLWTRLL

inhibition, inactive:
Cc1cc(C)n(-c2ccc3nncn3n2)n1 2%
CC(OC(=O)CNS(=O)(=O)/C=C/c1ccccc1)C(=O)Nc1ccc(S(=O)(=O)N2CCCC2)cc1 (stereo unspecified) -8%
Cc1cc(Cl)ccc1OCc1nc(-c2ccncc2)no1 -5%
COc1ccccc1C1CC(=O)n2c(nc(-c3ccccc3)c2-c2ccccc2)S1 (stereo unspecified) -4%
Cn1c(-c2sccc2OCc2cccc(C(F)(F)F)c2)n[nH]c1=S -24%
CCOCC(=O)Nc1ncc(S(=O)(=O)c2ccc([N+](=O)[O-])cc2)s1 3%
O=C(Nc1ccc2c(c1)CCC2)c1ccc(Br)s1 0%
c1ccc2c(c1)CSc1sccc1C2=C1CCNCC1 -4%
OCCC1CN(Cc2cccn2-c2nccs2)CCN1CCc1ccccc1 (stereo unspecified) -1%
Clc1ccc(CSc2nnc(/C=C/c3ccccc3)o2)c(Cl)c1 -9%
O=C(COC(=O)Cc1ccc(Br)cc1)Nc1c(F)c(F)c(F)c(F)c1F -7%
COc1ccccc1N1CCN(CC(=O)NC(=O)NCc2ccco2)CC1 -9%
CC(C)(C)NC(=O)COC(=O)c1cc(Cl)ccc1[N+](=O)[O-] 0%
Cc1ccc(NC(=O)O/N=C/c2cccc([N+](=O)[O-])c2)cc1 0%
Cc1cc(N2CCOCC2)nc2ccc(NC(=S)N3CCN(Cc4ccccc4)CC3)cc12 -4%
OCC1(CCOc2ccccc2)CCN(Cc2cn[nH]c2-c2ccccc2)CC1 -2%
COC(=O)C1CCN(C(=O)c2cc(=O)[nH]c3ccccc23)CC1 -1%
C=CCn1c(CCNC(=O)c2ccccc2F)nnc1SCC(=O)Nc1ccc(OC)cc1 0%
O=C(CCC(=O)c1cccs1)NC1CCCCCC1 -1%
CCOc1cc(NC(=O)CCl)c(OCC)cc1NC(C)=O -4%
CCOC(=O)C1(C)NC(c2ccco2)C2C(=O)N(c3ccccc3)C(=O)C21 (stereo unspecified) -1%
CN(C)c1ccc(/C=N/N(Cc2ccccc2)c2ccccc2)cc1 -3%
CC(=O)Nc1cccc([N+](=O)[O-])c1 -4%
O=C(CN1C(=O)NC2(CCCCCC2)C1=O)NCc1cccs1 -1%
O=C(Nn1cnc2ccccc2c1=O)c1ccc([N+](=O)[O-])cc1Cl 0%
Cc1cccc(C(=O)OC(C)CN2CCN(C)CC2)c1 (stereo unspecified) -4%
COc1ccc(C2CC(c3ccccc3)=NN2C(=O)COC(=O)COc2ccccc2)cc1 (stereo unspecified) -5%
NS(=O)(=O)c1ccc(NC(=S)Nc2ccc(Br)c(Cl)c2)cc1 -9%
O=c1c(-c2ccccc2)cnc2n1CCS2 -2%
Cc1c(Br)c([N+](=O)[O-])nn1CC(=O)Nc1sc2c(c1C(=O)OC(C)C)CCC(C)C2 (stereo unspecified) 2%
CN1CCN(c2ccc(S(=O)(=O)N3CCCCC3)cc2NC(=O)Cc2ccccc2F)CC1 -4%
CC(=O)NC(CC(=O)O)c1ccc(F)cc1 (stereo unspecified) -4%
COc1ccc(N2CCN(C(=O)CNS(=O)(=O)c3ccc(C)c(C)c3)CC2)cc1 -2%
CN1CCN(C(=O)CCc2ncc(C(F)(F)F)cc2Cl)CC1 -8%
Cc1cc(Cl)c(S(=O)(=O)Nc2ccc3c(c2)OCCO3)cc1OCC(N)=O -2%
CCCn1nc(C(=O)Nc2ccc3nc(C)sc3c2)c2ccccc2c1=O -7%
C=CCc1ccccc1OCC(=O)N/N=C/c1ccccc1OCC -9%
COC(=O)c1sc2[nH]c(=S)n(N)c(=O)c2c1C -22%
O=[N+]([O-])c1cccc(/C([O-])=C(/C(=S)Nc2ccccc2F)[n+]2ccccc2)c1 -16%
Nc1nnnn1CC(=O)N/N=C/c1ccc(-c2cccc(Cl)c2)o1 -4%
CCn1cc(C(=O)NCCCN2CCCCCC2)c(=O)c2cc(S(=O)(=O)N3CCc4ccccc4C3)ccc21 -12%
O=[N+]([O-])c1ccc(N/N=C2/CCCCC2c2ccccn2)c([N+](=O)[O-])c1 (stereo unspecified) -11%
CCOc1ccc2nc(NC(=O)c3cc([N+](=O)[O-])ccc3N3CCOCC3)sc2c1 -3%
COc1ccc(Br)cc1C(=O)Nc1cccc(C)c1C -7%
O=C(NCCCn1ccnc1)C(=O)c1cn(CC(=O)N2CCCCCC2)c2ccccc12 0%
CN(C)c1ccc(C(=S)N2CCN(C(=S)Nc3ccc(Cl)cc3)CC2)cc1 -6%
